Data on five molecules can be found in PubChem BioAssay (EPA / NIEHS).

Conditions in all cases: mRNA level, 48 h; actives raise or lower the signal
Read-out in assay [1]: Forkhead box O3 (FOXO3), FOXO3 (gene 2309)
Kind of assay: LTEA_HepaRG_FOXO3: Life Technologies and Expression Analysis (LTEA) Assay for Forkhead box O3 (FOXO3) using HepaRG (AID 2283459). The essentials: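 Differentiated human HepaRG cells, 48 h post-plating, exposed in duplicate for 48 h in serum-free induction medium; 8-point half-log series from 100 uM in 0.5% DMSO. FOXO3 mRNA by TaqMan qRT-PCR, normalized to ACTB/GAPDH/POLR2A; bidirectional fit versus DMSO.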

Read-out in assay [2]: ABC Transporter (ABCB1), ABCB1 (gene 5243)
As to the kind of experiment: LTEA_HepaRG_ABCB1: Life Technologies and Expression Analysis (LTEA) Assay for ABC Transporter (ABCB1) using HepaRG (AID 2283460). The essentials: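 HepaRG cells exposed in duplicate for 48 h in serum-free induction medium to eight half-log concentrations up to 100 uM in 0.5% DMSO. ABCB1 mRNA quantified by qRT-PCR, normalised to ACTB, GAPDH and POLR2A; fitted bidirectionally versus DMSO.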

Read-out in assay [3]: ABC Transporter (ABCC3), ABCC3 (gene 8714)
Kind of assay: LTEA_HepaRG_ABCC3: Life Technologies and Expression Analysis (LTEA) Assay for ABC Transporter (ABCC3) using HepaRG (AID 2283462). The essentials:
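Transcriptional change of ABCC3 in HepaRG after 48 h treatment, determined by qRT-PCR normalized to endogenous controls. Concentrations spanned eight half-log steps to 100 uM in 0.5% DMSO.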

Read-out in assay [4]: ABC Transporter (ABCB11), ABCB11 (gene 8647)
Kind of assay: LTEA_HepaRG_ABCB11: Life Technologies and Expression Analysis (LTEA) Assay for ABC Transporter (ABCB11) using HepaRG (AID 2283463). The essentials:
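Differentiated human HepaRG cells in serum-free induction medium, dosed in duplicate for 48 h. Eight-point half-log series from 100 uM in 0.5% DMSO; ABCB11 mRNA by qRT-PCR, normalized to ACTB, GAPDH, POLR2A, fitted bidirectionally versus DMSO.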

Read-out in assay [5]: ABC Transporter (ABCC2), ABCC2 (gene 1244)
Kind of assay: LTEA_HepaRG_ABCC2: Life Technologies and Expression Analysis (LTEA) Assay for ABC Transporter (ABCC2) using HepaRG (AID 2283464). The method, boiled down: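 After plating and 48 h culture, HepaRG medium is replaced with serum-free induction medium and chemicals are added (8 concentrations, max 100 uM, 0.5% DMSO) for 48 h. Total RNA then undergoes qRT-PCR for ABCC2 with housekeeping normalization.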

Read-out in assay [6]: Broad substrate specificity ATP-binding cassette transporter ABCG2 (Homo sapiens) (UniProt Q9UNQ0)
Kind of assay: LTEA_HepaRG_ABCG2: Life Technologies and Expression Analysis (LTEA) Assay for ABC Transporter (ABCG2) using HepaRG (AID 2283465). The method, boiled down: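 Differentiated HepaRG cells were exposed for 48 h in serum-free induction medium to 8 half-log concentrations, top 100 uM, in 0.5% DMSO. ABCG2 mRNA was measured by qRT-PCR, normalized to ACTB, GAPDH and POLR2A, with bidirectional fitting versus DMSO.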

Read-out in assay [7]: ATP-citrate lyase (ACLY), ACLY (gene 47)
As to the kind of experiment: LTEA_HepaRG_ACLY: Life Technologies and Expression Analysis (LTEA) Assay for ATP-citrate lyase (ACLY) using HepaRG (AID 2283466). The method, boiled down:
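Differentiated HepaRG cells exposed 48 h in serum-free induction medium to eight half-log concentrations up to 100 uM in 0.5% DMSO, duplicates. Transcript measured by Fluidigm TaqMan qRT-PCR, normalized to ACTB, GAPDH, POLR2A; bidirectional fit versus DMSO.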

Read-out in assay [8]: Alkaline Phosphatase, Placental (ALPP) gene, ALPP (gene 250)
As to the kind of experiment: LTEA_HepaRG_ALPP: Life Technologies and Expression Analysis (LTEA) Assay for Alkaline Phosphatase, Placental (ALPP) gene using HepaRG (AID 2283468). The essentials:
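Using human liver HepaRG cells, chemicals are tested in duplicate over 48 h at half-log concentrations topping at 100 uM; phenobarbital 1 mM serves as induction control. ALPP mRNA change by qRT-PCR, bidirectional fit against vehicle.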

Read-out in assay [9]: Bcl-2 (BAD) gene, BAD (gene 572)
As to the kind of experiment: LTEA_HepaRG_BAD: Life Technologies and Expression Analysis (LTEA) Assay for Bcl-2 (BAD) gene using HepaRG (AID 2283469). The essentials: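 Differentiated HepaRG cells were exposed in duplicate in 0.5% DMSO for 48 h to eight-point half-log concentrations up to 100 uM. BAD mRNA was measured by Fluidigm TaqMan qRT-PCR, normalized to ACTB, GAPDH and POLR2A, and fitted bidirectionally against DMSO.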

Read-out in assay [10]: Bcl-2 (BAX) gene, BAX (gene 581)
As to the kind of experiment: LTEA_HepaRG_BAX: Life Technologies and Expression Analysis (LTEA) Assay for Bcl-2 (BAX) gene using HepaRG (AID 2283470). The essentials:
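Differentiated human HepaRG cells, plated 48 h then switched to serum-free induction medium, were exposed 48 h to 8 half-log concentrations up to 100 uM in 0.5% DMSO; BAX mRNA measured by qRT-PCR, normalized to ACTB, GAPDH, POLR2A.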

Read-out in assay [11]: adenosine kinase (ADK) gene, ADK (gene 132)
Kind of assay: LTEA_HepaRG_ADK: Life Technologies and Expression Analysis (LTEA) Assay for adenosine kinase (ADK) gene using HepaRG (AID 2283471). The essentials:
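Read-out is ADK transcript level measured by qRT-PCR and normalised to three housekeeping genes. Cells are human HepaRG, dosed for 48 h at up to 100 uM in 0.5% DMSO. Gain or loss of signal is fitted against DMSO controls.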

Read-out in assay [12]: Alpha-fetoprotein (AFP) gene, AFP (gene 174)
Kind of assay: LTEA_HepaRG_AFP: Life Technologies and Expression Analysis (LTEA) Assay for Alpha-fetoprotein (AFP) gene using HepaRG (AID 2283472). The essentials:
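Human HepaRG cells plated 48 h, then switched to serum-free induction medium and exposed in duplicate for 48 h to 8-point half-log series from 100 uM in 0.5% DMSO. AFP mRNA by qRT-PCR, normalized to ACTB, GAPDH, POLR2A; bidirectional fit versus DMSO.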

Read-out in another assay: BCL2L11 (gene 10018)
As to the kind of experiment: LTEA_HepaRG_BCL2L11: Life Technologies and Expression Analysis (LTEA) Assay for Bcl-2 (BCL2L11) gene using HepaRG (AID 2283473). The essentials:
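Human hepatic HepaRG cultures are treated 48 h with test chemicals (maximum 100 uM, 0.5% DMSO vehicle). Expression of BCL2L11 is measured by qRT-PCR against ACTB, GAPDH and POLR2A, with activity in either direction scored relative to vehicle.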

Read-out in assay [13]: Apolipoprotein A-V (APOA5) gene, APOA5 (gene 116519)
As to the kind of experiment: LTEA_HepaRG_APOA5: Life Technologies and Expression Analysis (LTEA) Assay for Apolipoprotein A-V (APOA5) gene using HepaRG (AID 2283474). The method, boiled down:
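Concentration-response of APOA5 expression in HepaRG: eight half-log doses to 100 uM, 48 h, qRT-PCR normalized to ACTB/GAPDH/POLR2A, bidirectional fitting with 0.5% DMSO as baseline.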

Read-out in assay [14]: Apoptosis regulator Bcl-2 (Homo sapiens) (UniProt P10415)
Kind of assay: LTEA_HepaRG_BCL2: Life Technologies and Expression Analysis (LTEA) Assay for Bcl-2 gene using HepaRG (AID 2283475). The method, boiled down:
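Differentiated HepaRG cells in serum-free induction medium were exposed for 48 h to eight half-log concentrations up to 100 uM in 0.5% DMSO, in duplicate. BCL2 mRNA was quantified by TaqMan qRT-PCR normalised to ACTB, GAPDH and POLR2A, with bidirectional fitting versus DMSO.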

Read-out in assay [15]: Bcl-2 (BID) gene, BID (gene 637)
Kind of assay: LTEA_HepaRG_BID: Life Technologies and Expression Analysis (LTEA) Assay for Bcl-2 (BID) gene using HepaRG (AID 2283476). The essentials:
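Differentiated HepaRG cells in serum-free induction medium were exposed in duplicate for 48 h to eight half-log concentrations up to 100 uM in 0.5% DMSO. BID mRNA was quantified by qRT-PCR, normalized to ACTB, GAPDH and POLR2A.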

Read-out in another assay: Caspase-3 (Homo sapiens) (UniProt P42574)
Kind of assay: LTEA_HepaRG_CASP3: Life Technologies and Expression Analysis (LTEA) Assay for cysteine-aspartic acid protease (CASP3) using HepaRG (AID 2283477). The essentials:
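Transcript-level assay: CASP3 mRNA in human HepaRG after 48 h treatment, eight half-log concentrations from 100 uM in 0.5% DMSO, quantified by qRT-PCR.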

Read-out in assay [16]: Cytochrome P450 (CYP24A1), CYP24A1 (gene 1591)
Kind of assay: LTEA_HepaRG_CYP24A1: Life Technologies and Expression Analysis (LTEA) Assay for Cytochrome P450 (CYP24A1) using HepaRG (AID 2283478). The essentials: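 Gene expression of CYP24A1 by TaqMan qRT-PCR in HepaRG after 48 h treatment, highest concentration 100 uM; activity fitted in both directions relative to DMSO vehicle.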

Active and inactive are the calls of the source. Rule for the calls: active = hit-call score of the fitted dose curve at least 0.9, where 1 is the maximum; inactive = score below 0.9.

Apoptosis regulator Bcl-2 (Homo sapiens), sequence (P10415 whole entry, looked up): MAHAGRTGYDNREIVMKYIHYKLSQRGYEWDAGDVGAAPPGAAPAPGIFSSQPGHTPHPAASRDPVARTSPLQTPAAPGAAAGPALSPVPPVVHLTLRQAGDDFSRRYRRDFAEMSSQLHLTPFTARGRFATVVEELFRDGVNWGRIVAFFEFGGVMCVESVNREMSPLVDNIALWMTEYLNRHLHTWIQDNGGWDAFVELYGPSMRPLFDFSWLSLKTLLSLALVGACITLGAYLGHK
Broad substrate specificity ATP-binding cassette transporter ABCG2 (Homo sapiens), sequence (Q9UNQ0 whole entry, looked up): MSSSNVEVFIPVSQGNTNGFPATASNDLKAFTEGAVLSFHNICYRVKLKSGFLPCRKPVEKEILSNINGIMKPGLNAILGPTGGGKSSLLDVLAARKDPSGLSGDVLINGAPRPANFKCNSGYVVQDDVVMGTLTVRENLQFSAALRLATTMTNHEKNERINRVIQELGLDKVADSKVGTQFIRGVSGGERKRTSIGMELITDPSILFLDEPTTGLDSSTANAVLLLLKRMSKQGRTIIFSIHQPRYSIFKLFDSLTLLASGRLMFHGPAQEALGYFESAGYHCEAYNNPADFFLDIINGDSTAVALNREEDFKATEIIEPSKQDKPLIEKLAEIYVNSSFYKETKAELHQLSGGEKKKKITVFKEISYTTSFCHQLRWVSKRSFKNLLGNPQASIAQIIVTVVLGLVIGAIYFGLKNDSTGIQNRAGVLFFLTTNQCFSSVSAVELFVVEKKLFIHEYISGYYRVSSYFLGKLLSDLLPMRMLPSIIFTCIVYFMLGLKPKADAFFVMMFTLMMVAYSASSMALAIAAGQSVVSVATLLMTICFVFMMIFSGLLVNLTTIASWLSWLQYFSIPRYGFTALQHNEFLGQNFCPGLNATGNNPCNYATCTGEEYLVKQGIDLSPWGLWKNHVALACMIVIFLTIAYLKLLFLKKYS
Caspase-3 (Homo sapiens), sequence (P42574 whole entry, looked up): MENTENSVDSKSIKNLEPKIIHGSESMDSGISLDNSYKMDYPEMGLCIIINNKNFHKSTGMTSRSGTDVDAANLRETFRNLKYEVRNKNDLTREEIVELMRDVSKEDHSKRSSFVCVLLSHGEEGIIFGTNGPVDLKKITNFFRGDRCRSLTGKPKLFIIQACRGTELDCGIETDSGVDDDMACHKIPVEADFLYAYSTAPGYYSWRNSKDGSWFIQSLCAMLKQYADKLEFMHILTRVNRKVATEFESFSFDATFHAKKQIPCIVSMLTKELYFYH

Broadly, the AC50 is the midpoint of the concentration-response curve, whichever way the signal moves. Regarding `[N-]=[N+]=[N-]`, the outcome in assay [1], in [2], in [4], in assay [5], in assay [8] and in assay [9] was inactive. In addition, the outcome (in [10]; in assay [11]; in assay [15]; in the assay with Caspase-3 (Homo sapiens); in [16]) was inactive. Moreover, the concentration at half-maximal activity (AC50) was 69.3 µM (active) in assay [3]; 34.4 µM (active) in assay [6]; 73.4 µM (active) in assay [7]; 77.9 µM (active) in assay [12]; 80.6 µM (active) with BCL2L11 (gene 10018); 50 µM (active) in assay [13]. For the same molecule, the AC50 in assay [14] was 76.8 µM (active).

Take `CCCCN(CCCC)SN(C)C(=O)Oc1cccc2c1OC(C)(C)C2`: the molecule was called inactive in [1], in [3], in [4], in assay [5], in assay [6] and in assay [7]. Besides, the result (in assay [8]; in [9]; in assay [10]; in [11]; in [12]; with BCL2L11 (gene 10018)) was inactive. Further, the molecule was called inactive (in assay [13]; in assay [14]; in assay [15]; with Caspase-3 (Homo sapiens); in assay [16]). For the same molecule, the half-maximal activity concentration (AC50) in assay [2] is 23.2 µM (active).

Take `CN(C)C(=O)Cl`: the molecule was called inactive in assay [1], in [2], in assay [3], in assay [4], in [5] and in [6]. The molecule was called inactive in assay [7], in assay [8], in assay [9], in assay [10], in assay [11] and in assay [12]. In addition, the outcome (in the assay with BCL2L11 (gene 10018); in assay [13]; in [14]; in assay [15]; in the assay with Caspase-3 (Homo sapiens); in [16]) was inactive.

For the molecule `ClC1=C(Cl)C2(Cl)C3C(Cl)C(Cl)CC3C1(Cl)C2(Cl)Cl` (centres undefined), the outcome in [1], in assay [3], in assay [4], in assay [9], in assay [10] and in assay [11] was inactive. Moreover, the call (with BCL2L11 (gene 10018); in assay [14]; in assay [15]; in the assay with Caspase-3 (Homo sapiens); in assay [16]) was inactive. Besides, the AC50 was 6.37 µM (active) in assay [2]; 8.61 µM (active) in assay [5]; 21.4 µM (active) in assay [6]; 85.9 µM (active) in assay [7]; 9.92 µM (active) in assay [8]; 15.2 µM (active) in assay [12]. The half-maximal activity concentration (AC50) in [13] is 50 µM (active).

Take `O=P(Oc1ccccc1)(Oc1ccccc1)Oc1ccccc1`: the molecule was called inactive in assay [1], in assay [3], in assay [4], in assay [9], in assay [10] and in assay [11]. The call (with BCL2L11 (gene 10018); in assay [15]; with Caspase-3 (Homo sapiens); in assay [16]) was inactive. The AC50 in [2] was 5.73 µM (active); in [5], 8.94 µM (active); in assay [6], 8.36 µM (active); in [7] it was 71.6 µM (active); in [12] it was 50 µM (active); in assay [13] it was 50 µM (active). Moreover, the half-maximal activity concentration (AC50) in assay [14] was 80.4 µM (active).
